# According to PubChem BioAssay AID1303 (The Scripps Research Institute Molecular Screening Center, 2008):
# The list shows a part of the results. Unmarked numbers belong to inactive results. The source made the active and inactive calls.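 Rule for the calls: active = inhibition above the mean of solvent-only control wells plus 3 SD of those wells (cut at about 15% in these data); inactive = the rest.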
# Experiment: inhibition of NF-kB transcriptional signalling – cell-based, HEK293T, luciferase luminescence, TNF-alpha, counter-screen for STAT1 inhibitor project (AID 1303);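 note: 0% = DMSO with TNF-alpha and 100% = MG-132 control with TNF-alpha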
# Conditions: HEK293T NF-kB luciferase reporter, TNF-alpha induced, at 5.7 µM, active compounds read high
row,Structure (SMILES),inhibition
1,Cc1ccc(C2=Nc3c(ccc4ccccc34)C(c3ccncc3)=NN2)cc1,4.77%
2,C[C@@H]1C[C@@H]2O[C@H]2/C=C\C=C\C(=O)Cc2c(Cl)c(O)cc(O)c2C(=O)O1,54.9% (active)
3,NS(=O)(=O)c1cccc(NC(=O)CSc2nc3ccccc3n2-c2ccccc2)c1,1.57%
4,O=C(CCl)N(Cc1cccc([N+](=O)[O-])c1)c1cccc(Cl)c1,37.9% (active)
5,COc1ccc(C(=O)Nc2ccccc2C(=O)N/N=C/c2ccccc2OC)cc1,10.2%
6,CCOC(=O)C(=CNc1cccc(C)n1)C(=O)OCC,-2.27%
7,CCOC(=O)N1CCN(C(=O)C2CCN(c3ncnc4c3sc3cccc(F)c34)CC2)CC1,20.1% (active)
8,CCOC(=O)N1CCN(C(=O)CSc2nnc(-c3c[nH]c4ccccc34)n2CCOC)CC1,3.03%
9,COc1ccc(C2CC(c3cccs3)=NN2c2nc(C)c(C(C)=O)s2)cc1OC (stereo not given),1.4%
10,COC(=O)C1=CN(Cc2ccc(OC)c(OC)c2)C=C(C(=O)OC)C1c1cccs1,-1.6%
